From PubChem BioAssay (NCI) come the findings set out here.

SMILES strings stand for the structures. About 83,000 compounds went through this panel and 20% of them were active in at least one assay; those are over-represented in the sample as a whole.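 Cell lines were cultured in 96-well plates, exposed to a single compound concentration, and assessed for percent growth 48 hours later.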 Unmarked numbers belong to inactive results. Active and inactive are the calls of the source. The calls were made as follows: active = growth percent below 10; inactive = the rest.

Among the test systems are NCI-H23 lung; NCI-H226 lung; NCI-H322M lung; HOP-62 NSCLC; NCI-H460 lung; HOP-92 NSCLC; NCI-H522 lung; A549/ATCC NSCLC; 786-0 renal; COLO 205 colon; DU-145 prostate; K-562 leukemia; MALME-3M melanoma; MDA-MB-231 breast; RXF 393 renal; SF-268 CNS; SF-539 CNS; UACC-257 melanoma; M14 melanoma; SF-295 CNS.
Common to all, as to assay: NCI-60 one-dose screen, 48 h (100 = growth as untreated, 0 = no growth, -100 = all killed)
Common to all, as to conditions: 10 µM unless noted

Take `COc1cc2[nH]c(C(=O)c3cc(OC)c(OC)c(OC)c3)c(N)c2cc1C#CCO`: the growth in the assay with NCI-H23 lung is 35.7%; with NCI-H226 lung it was 27.9%; with NCI-H322M lung, 43.6%; with HOP-62 NSCLC, 28.3%; with NCI-H460 lung, 7.9% (active); in the assay on HOP-92 NSCLC, 21.6%. Besides, the growth in the assay on NCI-H522 lung is -6.03% (active); in the assay with A549/ATCC NSCLC, 33%; in the assay on 786-0 renal it was 40.8%; with COLO 205 colon, -35.8% (active); in the assay on DU-145 prostate it was 12.2%; in the assay with K-562 leukemia it was 7.65% (active). Moreover, the growth in the assay on MALME-3M melanoma is 31.7%; in the assay with MDA-MB-231 breast it was 39%; in the assay with RXF 393 renal, 1.88% (active); in the assay with SF-268 CNS, 32.5%; in the assay on SF-539 CNS, -35% (active); in the assay on UACC-257 melanoma, 71.2%. In addition, the growth in the assay on M14 melanoma was 7.42% (active).
For `Fc1ccc2nc(-c3cc(-c4ccc5c(c4)OCO5)n[nH]3)[nH]c2c1`, the growth is 64% in the assay on NCI-H23 lung; 66.1% with NCI-H226 lung; 64.9% in the assay on NCI-H322M lung; 75.5% with HOP-62 NSCLC; 40.9% with NCI-H460 lung; 64.9% in the assay on HOP-92 NSCLC. Besides, the growth in the assay on NCI-H522 lung was 33.7%; with A549/ATCC NSCLC, 60.1%; with 786-0 renal, 56.8%; with COLO 205 colon it was 84.7%; with DU-145 prostate it was 78.3%; in the assay on K-562 leukemia, 15.5%. The growth in the assay on MALME-3M melanoma was 57.7%; in the assay with MDA-MB-231 breast, 67.6%; in the assay with RXF 393 renal it was 63.1%; in the assay on SF-268 CNS it was 77.5%; in the assay with SF-539 CNS, 56.3%; in the assay on UACC-257 melanoma, 84.9%. Besides, the growth in the assay with M14 melanoma was 49.5%.
`CCOc1ccc(NC(=O)c2ccccc2-c2ccccc2C(=O)O)cc1`: the growth in the assay on NCI-H23 lung is 109%; in the assay on NCI-H226 lung, 104%; in the assay with NCI-H322M lung, 106%; in the assay with HOP-62 NSCLC it was 106%; in the assay with NCI-H460 lung it was 113%; in the assay on HOP-92 NSCLC, 106%. The growth in the assay with NCI-H522 lung was 104%; with A549/ATCC NSCLC it was 107%; in the assay on 786-0 renal it was 105%; in the assay on COLO 205 colon it was 113%; in the assay with DU-145 prostate, 106%; with K-562 leukemia, 90.2%. Further, the growth was 107% in the assay with MDA-MB-231 breast; 114% with RXF 393 renal; 105% in the assay with SF-268 CNS; 115% in the assay with SF-295 CNS; 117% in the assay on SF-539 CNS; 112% with UACC-257 melanoma. Moreover, the growth in the assay on M14 melanoma was 113%.
Turning to `O=C(NC1=CC(=O)c2ccccc2C1=O)c1ccccc1`, the growth in the assay with NCI-H23 lung is 18.7%; in the assay on NCI-H226 lung, 37.3%; with NCI-H322M lung it was 57.9%; in the assay on HOP-62 NSCLC it was 49.7%; with NCI-H460 lung, 10.2%; in the assay with HOP-92 NSCLC, -84.1% (active). Besides, the growth in the assay on NCI-H522 lung was -48.8% (active); in the assay with A549/ATCC NSCLC, 23.8%; with 786-0 renal, 39.9%; in the assay on COLO 205 colon, 48%; in the assay with DU-145 prostate it was 63.4%; in the assay with K-562 leukemia, -0.828% (active). Moreover, the growth in the assay on MDA-MB-231 breast was 16.9%; with RXF 393 renal it was 35.3%; in the assay with SF-268 CNS, 39.3%; with SF-295 CNS it was 4.13% (active); in the assay on SF-539 CNS, 10.5%; in the assay on UACC-257 melanoma it was -4.63% (active). Moreover, the growth in the assay on M14 melanoma is 33.9%.
Turning to `CCOC(=O)c1ccc2c(c1)[n+](=O)c(C(=O)C1CCCS1)c(C(F)(F)F)n2[O-]` (configuration not stated), the growth was -87% (active) in the assay with NCI-H23 lung; -54.9% (active) in the assay on NCI-H226 lung; -87.6% (active) in the assay with NCI-H322M lung; -90.6% (active) with HOP-62 NSCLC; -73.7% (active) with NCI-H460 lung; -83.6% (active) in the assay with HOP-92 NSCLC. In addition, the growth was -83.3% (active) in the assay with NCI-H522 lung; -94.9% (active) with A549/ATCC NSCLC; -92.3% (active) in the assay with 786-0 renal; -84.8% (active) in the assay on COLO 205 colon; -96.5% (active) in the assay with DU-145 prostate; -52.6% (active) with K-562 leukemia. The growth with MDA-MB-231 breast was -76.8% (active); in the assay with RXF 393 renal it was -92.3% (active); in the assay with SF-268 CNS it was -89.6% (active); in the assay with SF-295 CNS it was -88% (active); in the assay with SF-539 CNS, -83.8% (active); in the assay on UACC-257 melanoma, -90.4% (active). The growth with M14 melanoma was -96.6% (active).
In the case of `Cc1ccc2c(c1)c(-c1nc(-c3c[nH]c4ncccc34)cs1)cn2C`, the growth in the assay on NCI-H23 lung is 71.9%; in the assay with NCI-H226 lung, 88.9%; with NCI-H322M lung, 73.1%; with HOP-62 NSCLC, 105%; with NCI-H460 lung, 56.8%; in the assay on HOP-92 NSCLC it was 83.8%. In addition, the growth is 70.5% with NCI-H522 lung; 87.8% with A549/ATCC NSCLC; 83% in the assay on 786-0 renal; 112% in the assay on COLO 205 colon; 115% with DU-145 prostate; 81% in the assay with K-562 leukemia. The growth in the assay on MDA-MB-231 breast was 75.7%; in the assay with RXF 393 renal it was 97.4%; in the assay with SF-268 CNS it was 128%; in the assay with SF-295 CNS, 101%; in the assay with SF-539 CNS, 92%; with UACC-257 melanoma, 115%. The growth with M14 melanoma was 101%.
With `Cn1cc(-c2csc(-c3cn(C(=O)OC(C)(C)C)c4ccccc34)n2)c2cccnc21`, the growth was 70.4% in the assay with NCI-H23 lung; 91.4% in the assay on NCI-H226 lung; 103% with NCI-H322M lung; 73.7% with HOP-62 NSCLC; 60.7% in the assay on NCI-H460 lung; 57.1% in the assay with HOP-92 NSCLC. Moreover, the growth was -8.18% (active) in the assay on NCI-H522 lung; 52.9% in the assay with A549/ATCC NSCLC; 76.6% with 786-0 renal; 64.8% with COLO 205 colon; 92.7% with DU-145 prostate; 23.3% in the assay with K-562 leukemia. Moreover, the growth in the assay with MDA-MB-231 breast was 65.4%; in the assay on RXF 393 renal, 80.1%; in the assay on SF-268 CNS, 81.6%; in the assay on SF-295 CNS, 48.2%; with SF-539 CNS, 71.4%; in the assay with UACC-257 melanoma, 82.9%. Moreover, the growth with M14 melanoma was 54.8%.
On to `S=c1[nH]nc2ccccn12`, for which the growth with NCI-H23 lung was 104%; in the assay on NCI-H226 lung it was 122%; with NCI-H322M lung, 105%; in the assay on HOP-62 NSCLC it was 102%; in the assay with NCI-H460 lung, 109%; in the assay with HOP-92 NSCLC, 100%. In addition, the growth in the assay on NCI-H522 lung was 82.3%; in the assay on A549/ATCC NSCLC it was 106%; in the assay on 786-0 renal, 112%; with COLO 205 colon, 118%; in the assay on DU-145 prostate it was 114%; with K-562 leukemia, 92.6%. Also, the growth in the assay with MDA-MB-231 breast was 103%; with RXF 393 renal, 119%; in the assay with SF-268 CNS, 117%; in the assay with SF-295 CNS it was 108%; with SF-539 CNS, 99.1%; with UACC-257 melanoma, 108%. Moreover, the growth with M14 melanoma was 108%.
